Several values for one entry are separate records, joined by “and”; a condition that tells them apart may be missing. Equal values may be shown once. Screen size: about 5,500 compounds; about 2,000 (36%) were called active. Another 18% or so got no clear call; they are omitted. Rule as the data show it: active = normalized growth mostly below about 0.91 (no sharp cut-off); inconclusive = no clear call, values can overlap the other calls; inactive = mostly above about 0.92. The list shows a part of the results.
Test: chemical genetic growth profiling, strain panel (AID 1159580);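 also: tested at 20 µM; growth read once vehicle control cultures reached saturation at 30 °C; 1 = growth at the plate median or of vehicle wells; lower values mean less growth of the strain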
Settings: S. cerevisiae deletion strains, growth OD

Measured: normalized growth

CCCC(C)C1(CC)C(=O)N=C(S)NC1=O (stereo unspecified)
inactive: locus YAL013W, strain DEP1, active compounds read low 1.01 | locus YAL021C, strain ccr4, active compounds read low 0.993 | locus YAL026C, strain drs2, active compounds read low 0.994 | locus YAL030W, strain snc1, active compounds read low 0.983 | locus YBL061C, strain skt5, active compounds read low 1.01 | locus YBR009C, strain hhf1, active compounds read low 0.992 | locus YBR021W, strain FUR4, active compounds read low 1.01 | locus YBR023C, strain chs3, active compounds read low 0.989 | locus YBR171W, strain sec66, active compounds read low 0.993 | locus YBR229C, strain ROT2, active compounds read low 1.01 | locus YBR231C, strain swc5, active compounds read low 1.01 | locus YBR279W, strain paf1, active compounds read low 0.998 | locus YCL011C, strain gbp2, active compounds read low 1.01 | locus YCL016C, strain dcc1, active compounds read low 0.995 | locus YCL061C, strain MRC1, active compounds read low 1 | locus YCL069W, strain vba3, active compounds read low 1 | locus YCR088W, strain abp1, active compounds read low 0.984 | locus YDL005C, strain med2, active compounds read low 0.987 | locus YDL035C, strain GPR1, active compounds read low 1.02 | locus YDL040C, strain nat1, active compounds read low 0.993 | locus YDL074C, strain BRE1, active compounds read low 1.06 | locus YDL101C, strain DUN1, active compounds read low 1.01 | locus YDL134C, strain PPH21, active compounds read low 1 | locus YDL185W, strain tfp1, active compounds read low 1.01 | locus YDR001C, strain nth1, active compounds read low 1 | locus YDR069C, strain doa4, active compounds read low 0.996 | locus YDR137W, strain rgp1, active compounds read low 0.908 | locus YDR150W, strain NUM1, active compounds read low 1.02 | locus YDR159W, strain sac3, active compounds read low 0.971 | locus YDR162C, strain NBP2, active compounds read low 1.02 | locus YDR195W, strain ref2 0.979 | locus YDR297W, strain sur2, active compounds read low 0.997 | locus YDR334W, strain swr1, active compounds read low 0.998 | locus YDR335W, strain msn5, active compounds read low 0.993 | locus YDR392W, strain spt3, active compounds read low 0.977 | locus YEL003W, strain gim4, active compounds read low 0.997 | locus YEL037C, strain rad23, active compounds read low 1 | locus YEL061C, strain CIN8 (second series), active compounds read low 0.997 | locus YEL061C, strain CIN8, active compounds read low 1 | locus YER015W, strain faa2, active compounds read low 0.998 | locus YER016W, strain bim1, active compounds read low 1.01 | locus YER111C, strain swi4, active compounds read low 1.01 | locus YER155C, strain BEM2 (second series), active compounds read low 0.986 | locus YER155C, strain BEM2, active compounds read low 1.01 | locus YER167W, strain BCK2, active compounds read low 1.02 | locus YFR010W, strain ubp6, active compounds read low 1.01 | locus YGL167C, strain pmr1, active compounds read low 0.991 | locus YGL173C, strain kem1, active compounds read low 0.99 | locus YGL227W, strain vid30, active compounds read low 0.981 | locus YGL240W, strain doc1, active compounds read low 0.982 | locus YGL248W, strain PDE1, active compounds read low 1.01 | locus YGL253W, strain hxk2, active compounds read low 1.01 | locus YGR078C, strain PAC10, active compounds read low 1.03 | locus YGR229C, strain SMI1, active compounds read low 1.01 | locus YHR013C, strain ard1, active compounds read low 0.997 | locus YHR027C, strain rpn1, active compounds read low 0.996 | locus YHR030C, strain SLT2, active compounds read low 1.01 and 0.984 | locus YHR079C, strain IRE1, active compounds read low 0.979 | locus YHR129C, strain ARP1, active compounds read low 1.01 | locus YHR142W, strain chs7, active compounds read low 0.986 | locus YIL066C, strain RNR3, active compounds read low 1.03 | locus YIL073C, strain SPO22, active compounds read low 1.11 | locus YJL092W, strain hpr5, active compounds read low 0.991 | locus YJL095W, strain BCK1 (second series), active compounds read low 0.995 | locus YJL095W, strain BCK1, active compounds read low 1 and 0.991 | locus YJL115W, strain asf1, active compounds read low 0.988 | locus YJL129C, strain trk1, active compounds read low 0.962 | locus YJL134W, strain LCB3, active compounds read low 1.01 | locus YJL154C, strain vps35, active compounds read low 0.987 | locus YJL164C, strain tpk1, active compounds read low 0.995 | locus YJL166W, strain qcr8, active compounds read low 0.975 | locus YJL187C, strain SWE1 (second series), active compounds read low 1 | locus YJR043C, strain POL32, active compounds read low 1.02 | locus YJR066W, strain TOR1, active compounds read low 0.945
active: locus YCL029C, strain bik1, active compounds read low 0.557 | locus YDL192W, strain arf1, active compounds read low 0.0766 | locus YDR101C, strain arx1, active compounds read low 0.371 | locus YDR318W, strain mcm21, active compounds read low 0.0671 | locus YDR388W, active compounds read low 0.0597 | locus YDR502C, strain sam2, active compounds read low 0.0887 | locus YER110C, active compounds read low 0.157 | locus YGL078C, strain dbp3, active compounds read low 0.095 | locus YGL086W, strain mad1, active compounds read low 0.0546 | locus YGR135W, strain pre9, active compounds read low 0.0693 | locus YGR252W, strain gcn5, active compounds read low 0.187 | locus YHR079C, strain IRE1 (second series), active compounds read low 0.407 | locus YHR094C, strain hxt1, active compounds read low 0.0939 | locus YHR200W, strain rpn10, active compounds read low 0.0912 | locus YIL125W, strain kgd1, active compounds read low 0.141 | locus YIR030C, strain dcg1, active compounds read low 0.185 | locus YJL168C, strain set2, active compounds read low 0.123

Reference: PubChem BioAssay AID1159580 (chemical genetic matrix, 2015)
